Source: PubChem BioAssay (NCATS)

Experiment: High-throughput drug toxicity screening in the BPDCN cell line Gen2.2 (AID 1224824);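 note: cells exposed to compounds for 48 h before reading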
Settings: Gen2.2 BPDCN cells; at 45.8 µM (top of the series) unless noted
Procedure, shortened: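 Gen2.2 cells (500/well) in phenol red-free RPMI with 10% FBS were exposed to compounds for 48 h at 37 °C, 5% CO2. Viability was read by CellTiter-Glo luminescence and normalized to DMSO (100%) and 9.2 uM bortezomib (0%).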

| SMILES | cell viability, % of control (lower = more cytotoxic) |
| --- | --- |
| Clc1ccc(CCC(Cn2ccnc2)Sc2c(Cl)cccc2Cl)cc1 (centres undefined) | 177% |
| C=C1C(=O)OC2C=C(C)CCC=C(C)CCC12 (centres undefined) | 10.5% |
| NC(=O)c1cnc(-c2ccc(C3(N)CCC3)cc2)c(-c2ccccc2)c1 | 80.1% |
| CC(=O)OC1C(C)OC(Oc2c(-c3ccc(O)cc3)oc3cc(O)cc(O)c3c2=O)C(O)C1OC(C)=O (centres undefined) | 5.65% |
| COC1CCC(N(C(=O)C2CCC(C)CC2)c2cc(C3=CCCCC3)sc2C(=O)O)CC1 (centres undefined) | 66.7% |
| NC(=O)c1cccc2[nH]c(-c3ccc([C@H]4CCCN4)cc3F)nc12 | 104% |
| CC1(C)CCC(CN2CCN(c3ccc(C(=O)NS(=O)(=O)c4ccc(NCC5CCOCC5)c([N+](=O)[O-])c4)c(Oc4cnc5[nH]ccc5c4)c3)CC2)=C(c2ccc(Cl)cc2)C1 | 37.9% |
| CCC(CC)[C@H](NC(C)=O)[C@@H]1[C@H](O)[C@@H](C(=O)O)C[C@@H]1N=C(N)N | 81.8% |
| O=C(O)C=Cc1ccc(O)c(O)c1 | 21.3% |
| O=C(NCc1ccccc1)c1csc(Nc2ccncn2)n1 | 1.93% |
| CO[C@H]1C=CC=C(C)C(=O)NC2=CC(=O)C(NCCN(C)C)=C(C[C@@H](C)C[C@H](OC)[C@@H](O)[C@@H](C)C=C(C)[C@@H]1OC(N)=O)C2=O | 4.49% |
| C[N+](C)(C)CC(=O)O | 178% |
| Cc1c(O)cccc1C(=O)N[C@@H](CSc1ccccc1)[C@H](O)CN1C[C@H]2CCCC[C@@H]2C[C@@H]1C(=O)NC(C)(C)C | 66.8% |
| CN[C@@H](C)C(=O)N[C@H]1CN(C(=O)CC(C)C)CC[C@H]2CC[C@@H](C(=O)NC(c3ccccc3)c3ccccc3)N2C1=O | 19.5% |
